Test [1] is described as follows: qHTS assay to identify small molecule antagonists of the glucocorticoid receptor (GR) signaling pathway - cell viability counter screen (AID 720693). Also: nearly all actives have a fitted effect of over 55% in size. Also: potency is read from the fitted curve at half-maximal effect. For orientation: qHTS replaces the single test concentration by a dilution series.
Test [2] in a line: qHTS assay for identifying genotoxic compounds that show differential cytotoxicity against isogenic chicken DT40 cell lines with known DNA damage response pathways - wild type cell line (AID 743012). Also: nearly all actives have a fitted effect of over 60% in size. Also: potency is read from the fitted curve at half-maximal effect. A digest of the protocol: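 First, wild type DT40 cells were plated at 300 per well and equilibrated about 0.5 h at 37 C/5% CO2. Next, compounds in DMSO were added and exposure lasted 40 h. Finally, CellTiter-Glo was added for 30 min at room temperature and luminescence recorded.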

Test [3] is described as follows: qHTS assay for identifying genotoxic compounds that show differential cytotoxicity against isogenic chicken DT40 cell lines with known DNA damage response pathways - Rev3 mutant cell line (AID 743014). Also: nearly all actives have a fitted effect of over 55% in size. Also: potency is read from the fitted curve at half-maximal effect.
Test [4] in a line: qHTS assay for identifying genotoxic compounds that show differential cytotoxicity against isogenic chicken DT40 cell lines with known DNA damage response pathways - Rad54/Ku70 mutant cell line (AID 743015). Also: nearly all actives have a fitted effect of over 60% in size. Also: potency is read from the fitted curve at half-maximal effect.
Test [5] in a line: qHTS assay to identify small molecule antagonists of the androgen receptor (AR) signaling pathway - cell viability counter screen (AID 743033; also: nearly all actives have a fitted effect of over 45% in size; also: potency is read from the fitted curve at half-maximal effect).
The nature of test [6]: qHTS assay to identify small molecule antagonists of the androgen receptor (AR) signaling pathway using the MDA cell line - cell viability counter screen (AID 743041; also: nearly all actives have a fitted effect of over 45% in size; also: potency is read from the fitted curve at half-maximal effect). A digest of the protocol:
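MDA-kb2 AR-luc cells (MMTV-luciferase, AR/GR responsive) treated with compounds plus R1881 agonist for 16 h at 37C. CellTiter-Fluor added at 15.5 h; fluorescence read after 30 min in the same wells.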

The nature of test [7]: qHTS assay to identify small molecule antagonists of the thyroid receptor (TR) signaling pathway - cell viability counter screen (AID 743064). Also: nearly all actives have a fitted effect of over 50% in size. Also: potency is read from the fitted curve at half-maximal effect. A digest of the protocol: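 CellTiter-Fluor readout, 30 min at 37 °C/5% CO2, following 23.5 h incubation of GH3.TRE-Luc cells with test compound and 1 nM T3 (final).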
Test [8] can be described thus: qHTS assay to identify small molecule antagonists of the thyroid receptor (TR) signaling pathway (AID 743065). Also: nearly all actives have a fitted effect of over 55% in size. Also: potency is read from the fitted curve at half-maximal effect. A digest of the protocol: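 GH3.TRE-Luc rat pituitary cells (two TREs driving luciferase) were dosed with compound, then stimulated with 1 nM T3 (final) for 23.5 h at 37 C. ONE-Glo luminescence was the read-out, with CellTiter-Fluor fluorescence as the cytotoxicity counter-screen.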

The nature of test [9]: qHTS assay to identify small molecule antagonists of the estrogen receptor alpha (ER-alpha) signaling pathway - cell viability counter screen (AID 743074; calls by dose curve;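 also: HEK293 cells carrying ER-alpha-UAS-bla reporter stimulated with 17beta-estradiol; nearly all actives have a fitted effect of over 45% in size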; also: potency is read from the fitted curve at half-maximal effect).
In test [10] the target is Estrogen receptor (Homo sapiens) (UniProt P03372). In words: qHTS assay to identify small molecule agonists of the estrogen receptor alpha (ER-alpha) signaling pathway (AID 743075; calls by dose curve).
The nature of test [11]: qHTS assay to identify small molecule antagonists of the estrogen receptor alpha (ER-alpha) signaling pathway using the BG1 cell line - cell viability counter screen (AID 743081).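 Also: compound given together with 17beta-estradiol as the ER stimulus; nearly all actives have a fitted effect of over 45% in size.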 Also: potency is read from the fitted curve at half-maximal effect.
Another test concerns the target Aromatase (Homo sapiens) (UniProt P11511). Kind of test: qHTS assay to identify aromatase inhibitors (AID 743083). Also: nearly all actives have a fitted effect of over 55% in size. Also: potency is read from the fitted curve at half-maximal effect.
In test [12] the test system is thyroid hormone receptor (rat, GH3 cells). In words: qHTS assay to identify small molecule agonists of the thyroid receptor (TR) signaling pathway (AID 743066; calls by dose curve).
The target in test [13] is Estrogen receptor (Homo sapiens) (UniProt P03372). Kind of test: qHTS assay to identify small molecule antagonists of the estrogen receptor alpha (ER-alpha) signaling pathway (AID 743069; active = well fitted curve in the direction sought with a large enough effect in the signal ratio in the repeat runs, not every such curve was filed as active; the % refers to the signal ratio). A digest of the protocol: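 HEK293 ER-alpha-UAS-bla GripTite cells, held overnight in 2% charcoal-stripped FBS, 5,000 cells/well, preincubated 4 h, then compound plus 17beta-estradiol for 18 h at 37C. Beta-lactamase read by LiveBLAzer B/G FRET substrate, 2 h at room temperature.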

Test [14] has the same target. Kind of test: qHTS assay to identify small molecule agonists of the estrogen receptor alpha (ER-alpha) signaling pathway using the BG1 cell line (AID 743079). Also: nearly all actives have a fitted effect of over 20% in size. Also: potency is read from the fitted curve at half-maximal effect.
Test [15] is described as follows: qHTS assay to identify small molecule antagonists of the estrogen receptor alpha (ER-alpha) signaling pathway using the BG1 cell line (AID 743080; calls by dose curve;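 also: BG1 cells stimulated with 17beta-estradiol alongside compound; series mostly up to about 70 µM; nearly all actives have a fitted effect of over 25% in size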). In short, it runs like this: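 BG1-Luc-4E2 cells (endogenous full-length ER-alpha, stable 4×ERE-luciferase) were starved 5 days in phenol-red-free medium with 10% charcoal-stripped FBS, plated 24 h, then given compound plus 17beta-estradiol for 21.5 h at 37 C; ONE-Glo luminescence read after 30 min.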

Test [16] addresses Androgen receptor (Homo sapiens) (UniProt P10275). Kind of test: qHTS assay to identify small molecule antagonists of the androgen receptor (AR) signaling pathway (AID 743035; active = well fitted inhibition curve with a large enough effect in the signal ratio in the repeat runs, not every such curve was filed as active; the % refers to the signal ratio). A digest of the protocol:
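Beta-lactamase FRET read (2 h RT incubation with LiveBLAzer B/G) following 16 h of compound plus R1881 treatment of AR-UAS-bla HEK293 cells, which had been pre-incubated 4 h at 37C.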

For test [17] the target is unchanged. In words: qHTS assay to identify small molecule agonists of the androgen receptor (AR) signaling pathway (AID 743036; active = well fitted activation curve with a large enough effect in the signal ratio in the repeat runs, with a control signal flat, not every such curve was filed as active; the % refers to the signal ratio). A digest of the protocol: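 Following a 4 h settling period, AR-UAS-bla HEK293 cells were dosed with compounds for 16 h at 37C. A 2 h room-temperature incubation with LiveBLAzer B/G FRET substrate preceded the fluorescence measurement.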
The target is the same in test [18]. In words: qHTS assay to identify small molecule agonists of the androgen receptor (AR) signaling pathway using the MDA cell line (AID 743040; also: nearly all actives have a fitted effect of over 20% in size). A digest of the protocol: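 MDA-kb2 breast carcinoma cells carrying MMTV-luciferase (responsive to AR and GR), plated 5 h then treated 16 h with compounds at 37C, 0% CO2. Read-out was ONE-Glo luminescence after 30 min at room temperature.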

Test [19] has the same target. Kind of test: qHTS assay to identify small molecule antagonists of the androgen receptor (AR) signaling pathway using the MDA cell line (AID 743042; also: nearly all actives have a fitted effect of over 55% in size). In short, it runs like this:
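MDA-kb2 breast carcinoma cells carrying MMTV-luciferase (AR/GR responsive) were co-treated with compounds and the agonist R1881 for 16 h at 37C. Inhibition read as ONE-Glo luminescence; CellTiter-Fluor fluorescence measured in parallel for cytotoxicity.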

Values joined by “and” are separate entries in the source; they are usually repeats but may differ in a detail not shown here. Identical values can stand only once. Inconclusive results are not listed. Active and inactive are the calls of the source. Unless noted, calls follow the shape of the dose curve; as a rule, active = well fitted curve in the direction sought with a large enough effect in the repeat runs; inconclusive = weak or mixed curves; inactive = no such curve, though single readings can be large; an effect the other way counts as inactive or inconclusive.

Estrogen receptor (Homo sapiens), sequence (P03372 whole entry, looked up): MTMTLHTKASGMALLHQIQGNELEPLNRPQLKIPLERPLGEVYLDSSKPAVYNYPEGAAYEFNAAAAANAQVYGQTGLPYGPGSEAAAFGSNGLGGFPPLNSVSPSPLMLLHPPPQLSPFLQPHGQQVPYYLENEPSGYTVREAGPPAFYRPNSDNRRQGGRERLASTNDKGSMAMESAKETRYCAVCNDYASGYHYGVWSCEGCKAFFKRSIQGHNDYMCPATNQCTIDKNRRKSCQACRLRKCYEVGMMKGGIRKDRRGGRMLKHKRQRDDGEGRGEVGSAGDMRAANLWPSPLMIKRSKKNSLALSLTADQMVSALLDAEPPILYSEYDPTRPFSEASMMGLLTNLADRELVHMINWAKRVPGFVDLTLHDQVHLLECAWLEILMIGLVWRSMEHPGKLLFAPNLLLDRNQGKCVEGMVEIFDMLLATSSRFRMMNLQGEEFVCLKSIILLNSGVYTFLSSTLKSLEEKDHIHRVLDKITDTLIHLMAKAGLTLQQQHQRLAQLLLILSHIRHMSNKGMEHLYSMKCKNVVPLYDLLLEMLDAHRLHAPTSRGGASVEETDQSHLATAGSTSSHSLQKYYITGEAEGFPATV
Aromatase (Homo sapiens), sequence (P11511 whole entry, looked up): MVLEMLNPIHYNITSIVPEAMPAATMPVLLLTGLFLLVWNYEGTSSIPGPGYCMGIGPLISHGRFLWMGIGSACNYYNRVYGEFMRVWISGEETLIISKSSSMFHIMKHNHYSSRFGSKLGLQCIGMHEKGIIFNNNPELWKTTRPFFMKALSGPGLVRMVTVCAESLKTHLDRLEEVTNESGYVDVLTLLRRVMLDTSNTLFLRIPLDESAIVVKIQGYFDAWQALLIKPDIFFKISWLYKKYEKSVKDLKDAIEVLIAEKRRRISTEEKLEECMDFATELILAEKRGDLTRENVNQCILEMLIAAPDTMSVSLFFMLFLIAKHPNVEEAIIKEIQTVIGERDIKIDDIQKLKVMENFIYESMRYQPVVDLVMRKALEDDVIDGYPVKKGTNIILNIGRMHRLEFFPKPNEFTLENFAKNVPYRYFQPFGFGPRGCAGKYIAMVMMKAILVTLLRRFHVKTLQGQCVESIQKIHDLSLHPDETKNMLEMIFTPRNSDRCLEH
Androgen receptor (Homo sapiens), sequence (P10275 whole entry, looked up): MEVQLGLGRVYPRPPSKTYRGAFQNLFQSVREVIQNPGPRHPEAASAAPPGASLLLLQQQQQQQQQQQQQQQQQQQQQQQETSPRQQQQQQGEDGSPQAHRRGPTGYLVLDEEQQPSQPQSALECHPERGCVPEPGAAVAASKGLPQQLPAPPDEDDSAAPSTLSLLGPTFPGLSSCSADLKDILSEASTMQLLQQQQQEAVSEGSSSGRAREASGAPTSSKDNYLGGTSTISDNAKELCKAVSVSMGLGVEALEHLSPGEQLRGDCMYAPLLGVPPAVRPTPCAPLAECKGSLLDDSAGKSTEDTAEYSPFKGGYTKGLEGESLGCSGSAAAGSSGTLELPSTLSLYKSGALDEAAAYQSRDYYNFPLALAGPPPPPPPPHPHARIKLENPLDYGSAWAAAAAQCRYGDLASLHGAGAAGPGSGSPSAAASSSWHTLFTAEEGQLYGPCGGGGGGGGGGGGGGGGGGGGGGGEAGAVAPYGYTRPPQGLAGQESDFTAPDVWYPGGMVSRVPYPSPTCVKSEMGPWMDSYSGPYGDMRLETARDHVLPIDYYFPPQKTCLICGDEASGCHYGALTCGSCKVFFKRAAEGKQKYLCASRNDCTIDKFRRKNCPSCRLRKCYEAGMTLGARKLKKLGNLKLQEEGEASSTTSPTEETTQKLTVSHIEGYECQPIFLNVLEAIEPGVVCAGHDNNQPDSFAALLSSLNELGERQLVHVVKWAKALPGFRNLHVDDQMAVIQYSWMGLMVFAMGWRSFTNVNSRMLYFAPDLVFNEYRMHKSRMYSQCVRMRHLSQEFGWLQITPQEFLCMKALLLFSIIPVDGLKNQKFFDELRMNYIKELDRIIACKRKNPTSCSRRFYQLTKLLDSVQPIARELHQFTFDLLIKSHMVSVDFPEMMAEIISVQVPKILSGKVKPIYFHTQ

In the case of `CCCCCCCCCCCCCCCC[N+](C)(C)CC`, the Potency in test [1] is 13.4 µM (active) and 17.4 µM (active); in test [2], 376 nM (active) and 866 nM (active); in test [3] it was 422 nM (active) and 866 nM (active); in test [4], 473 nM (active) and 866 nM (active); in [5], 9.52 µM (active) and 21.9 µM (active); in test [6], 18.8 µM (active) and 43.4 µM (active). Besides, the Potency in test [7] is 5.96 µM (active) and 15.4 µM (active); in test [8], 4.22 µM (active) and 6.13 µM (active); in [9], 19 µM (active) and 55.1 µM (active); in [11] it was 54.6 µM (active); in the test with Aromatase (Homo sapiens), 9.44 µM (active) and 8.66 µM (active). For the same compound, the Potency result in [10] is “inactive”.
Take `O=C(O)c1cc(O)c2ccccc2c1O`: the Potency result in [1], in test [5], in test [9] and in test [10] was “inactive” throughout. Besides, the Potency in test [2] is 6.11 µM (active); in test [3], 5.45 µM (active); in test [4], 6.11 µM (active); in [7] it was 9.69 µM (active); in the test with Aromatase (Homo sapiens), 9.69 µM (active). Moreover, in test [12], the compound was classed as inactive.
Turning to `CC1=CCC(=C(C)C)CC1`, the Potency result in test [1], in test [2], in test [3], in test [4], in test [5] and in test [6] was “inactive” each time. For the same compound, the Potency result (in test [13]; in test [9]; in test [10]; in test [15]; in test [11]; in the test with Aromatase (Homo sapiens)) was “inactive” in each case. Further, the Potency in [14] is 68.6 µM (active).
`Cc1cc(-c2ccc(N=Nc3cc(S(=O)(=O)O)c4ccccc4c3N)c(C)c2)ccc1N=Nc1cc(S(=O)(=O)O)c2ccccc2c1N`: the Potency result in [1] was “inactive”. Further, the Potency was 0.548 µM (active) in test [2]; 0.388 µM (active) in test [3]; 0.346 µM (active) in test [4]; 61.4 µM (active) in [7]; 27.4 µM (active) in [8]; 30.8 µM (active) in test [11]. The compound was classed as inactive in test [12].
As for `CCC(=O)OC(=O)CC`, the Potency entry in test [1], in [2], in test [3], in test [4], in [6] and in test [7] was “inactive” in each case. In addition, the Potency result in [8], in test [13], in [9], in test [10], in test [14] and in [15] was “inactive” in each case. The Potency result (in test [11]; with Aromatase (Homo sapiens)) was “inactive” throughout. The call in test [12] was inactive.
Take `O=C1OC2(c3ccc(O)cc3Oc3cc(O)ccc32)c2ccc(N=C=S)cc21`: the Potency entry in test [1], in test [2], in [3], in test [4], in test [5] and in [9] was “inactive” each time. For the same compound, the Potency result (in test [11]; in the test with Aromatase (Homo sapiens)) was “inactive” throughout. For the same compound, in test [12], the compound was classed as inactive.
Regarding `CNC(=O)c1ccccc1Sc1ccc2c(/C=C/c3ccccn3)n[nH]c2c1`, the Potency result (in [1]; in test [6]; in [7]; with Aromatase (Homo sapiens)) was “inactive” throughout. Also, the Potency in [2] is 2.11 µM (active); in test [3], 2.37 µM (active); in test [4] it was 2.66 µM (active). The compound was called inactive in test [12].
For `Cc1ccc(C)cc1`, the Potency result in test [1], in test [2], in test [3], in test [4], in [16] and in test [17] was “inactive” in each case. For the same compound, the Potency entry in test [6], in test [19], in [7], in test [8], in test [13] and in test [9] was “inactive” in each case. For the same compound, the Potency entry in test [10], in test [14], in test [15] and in test [11] was “inactive” throughout. Moreover, the outcome in [18] and in [12] was inactive.
On to `OCCN1CCN(CCCN2c3ccccc3Sc3ccc(C(F)(F)F)cc32)CC1`, for which the Potency entry in [1], in [13], in test [9], in test [10], in test [14] and in [15] was “inactive” each time. In addition, the Potency result in test [11] was “inactive”. Moreover, the Potency in [2] is 3.76 µM (active); in [3], 1.68 µM (active); in test [4], 4.22 µM (active); in [7], 6.68 µM (active).

(Values after PubChem BioAssay (Tox21).)
